Experimental data published in PubChem BioAssay (NCATS).
Records with an inconclusive call do not appear. Entries that show only a call come without a potency. The source made the active and inactive calls. Calls come from the whole dose curve; as a rule, active = well fitted cell-killing curve with a large enough effect; inconclusive = small, poorly fitted or top-dose-only effect; inactive = no such curve, though single readings can be large or run the other way.

Experiment: qHTS of pediatric cancer cell lines to identify multiple opportunities for drug repurposing: Primary screen for NB1643 cells (AID 1347099); note: nearly all actives have a fitted effect of over 50% in size
Conditions: NB1643 neuroblastoma viability, CellTiter-Glo luminescence, 48 h; series mostly up to 46 µM
Excerpt: Drug repurposing or repositioning has been offered as a strategy for drug development in oncology programs. This approach has special potential for childhood cancers and other rare or orphan diseases, where the expected return on new drug development has been a disincentive to pharmaceuticals. […] In this project we exploit the poly-pharmacology of drugs to discover new indications via phenotypic screening of a panel of 19 well-characterized cell lines derived from solid tumors seen in children and adolescents. The goal is to identify approved drugs with previously unrecognized anticancer properties that has the potential to reveal new mechanisms and biological processes involved in carcinogenesis or drug resistance. We employed a titration-based paradigm (quantitative high-throughput screening or qHTS), where all compounds were tested at multiple concentrations for their effect on cell viability. Concentration-response curves (CRCs) were derived directly from the primary screen, and both potency and efficacy values were used to identify compounds with robust bioactivity profiles. We screened the NIH Chemical Genomics Center (NCGC) Pharmaceutical Collection (NPC) and Mechanism Interrogation Plate (MIPE) small molecule collections of approved and investigational compounds against these cell lines; and measured metabolically active cells after 48 hours of compound treatment as a proxy for cell viability. […] Assay Submitter: Nathalia J. Martinez, National Center for Advancing Translational Sciences, National Institutes of Health, Rockville, MD, USA; email: natalia.martinez@nih.gov Shen, M et al. Quantitative high-throughput phenotypic screening of pediatric cancer cell lines identifies multiple opportunities for drug repurposing. Oncotarget 2017 Dec 19;9(4):4758-4772. PMID 29435139.
The cells were obtained from University of North Carolina (UNC), Pediatric Preclinical Testing Program (PPT), and Coriell Institute (CI). qHTS cell viability assay: Cells were assayed in growth media at a density of 500-1,000 cells/well. Five microliters of cells were dispensed into 1,536-well, white, solid-bottom, TC-treated plates (Greiner Bio One) using a multidrop dispenser and incubated at 37 degrees C, 5% CO2, under a humidified atmosphere for 5 hours. Twenty-three nanoliters of compounds and controls (neutral control DMSO or positive control bortezomib at final concentration of 2.3 µM) were subsequently transferred by Kalypsys pintool. For primary screens, the MIPE collection was tested at 11-point dilutions (final concentrations range from 0.78 nM to 46 µM) and the NPC collection at 8-point dilutions (final concentrations range from 0.59 nM to 46 µM). Compounds tested in follow-up screens were assayed at 11-point dilutions. Cells were incubated for 48 hours, followed by addition of 3 µL of CellTiter-Glo (Promega). After a 15 min incubation at room temperature, samples were analyzed for luminescence intensity using a ViewLux High-throughput CCD imager equipped with clear filters.
Potency is the fitted concentration of half-maximal effect.

| Structure (SMILES) | Potency | activity change, negative = cytotoxic |
| --- | --- | --- |
| CC(C)n1nc(-c2cc3cc(O)ccc3[nH]2)c2c(N)ncnc21 | 21.1 µM (active) |  |
| Nc1ccc(/C=C/c2ccc(N)cc2S(=O)(=O)O)c(S(=O)(=O)O)c1 |  | 24.7% [at 0.597 µM] (inactive) |
| CO/N=C1\CN(c2nc3c(cc2F)c(=O)c(C(=O)O)cn3C2CC2)CC1CN (stereo not given) | inactive |  |
| CCOC(=O)COc1ccc2c(C)c(CCN(CC)CC)c(=O)oc2c1Cl | inactive |  |
| CCN(CC)CCNC(=O)COc1ccc(Cl)cc1 | inactive |  |
| CCN1CCC[C@H]1CNC(=O)c1c(OC)ccc(Br)c1OC | inactive |  |
| CC(C)(C(=O)c1cccnc1)c1cccnc1 | inactive |  |
| CC1(C)O[C@@H]2C[C@H]3[C@@H]4C[C@H](F)C5=CC(=O)CC[C@]5(C)[C@H]4[C@@H](O)C[C@]3(C)[C@]2(C(=O)CO)O1 | inactive |  |
| COc1cc(OC)cc(OC)c1 | inactive |  |
| COc1cc2c(cc1OC)C(C(C(=O)N(CCc1ccc(OC)c(OC)c1OC)CCc1ccc(OC)c(OC)c1OC)c1ccccc1)=NCC2 (stereo not given) | inactive |  |
| Oc1c(I)cc(I)c2cccnc12 | inactive |  |
| CC(=O)Oc1ccc(C(c2ccc(OC(C)=O)cc2)c2ccccn2)cc1 | inactive |  |
| Nc1ccc(C(=O)Nc2ccccc2N)cc1 | 7.5 µM (active) |  |
| C#C[C@]1(OC(C)=O)CC[C@H]2[C@@H]3CCC4=C[C@@H](OC(C)=O)CC[C@@H]4[C@H]3CC[C@@]21C | inactive |  |
| C[C@]12CC[C@H]3[C@@H](CCC4=CC(=O)CC[C@@]43C)[C@@H]1CC[C@@H]2C(=O)CO | inactive |  |
| CC(=O)Oc1ccc2c(c1)CC[C@@H]1[C@@H]2CC[C@]2(C)[C@@H](O)CC[C@@H]12 | inactive |  |
| O=C1OCCN1/N=C/c1ccc([N+](=O)[O-])o1 | inactive |  |
| COc1ccc(OC)c(C(O)CNC(=O)CN)c1 (stereo not given) | inactive |  |
| O=C(N/N=C/c1ccccc1O)c1ccncc1 | 3.35 µM (active) |  |
| C[C@]12CCC(=O)C=C1[C@@H]1C[C@@H]1[C@H]1[C@@H]3[C@@H]4C[C@@H]4[C@@]4(CCC(=O)O4)[C@@]3(C)CC[C@@H]12 | inactive |  |

| Structure (SMILES) | Potency | activity change, negative = cytotoxic |
| --- | --- | --- |
| NC(CO)(CO)CO | inactive |  |
| O=c1[nH]c(=O)n([C@H]2C[C@H](O)[C@@H](CO)O2)cc1C(F)(F)F | inactive |  |
| O=c1c(-c2ccccc2)c1-c1ccccc1 | 8.41 µM (active) |  |
| CCN1CCN(c2cc3c(cc2F)c(=O)c(C(=O)O)cn3C2CC2)CC1 | inactive |  |
| OC(CCN1CCCCC1)(c1ccccc1)c1ccccc1 | inactive |  |
| C[C@@H]1CN(CCCn2c3ccccc3c3ccccc32)C[C@H](C)N1 | inactive |  |
| c1ccc(OCc2ccc(CCCN3CCOCC3)cc2)cc1 | inactive |  |
| CCC(C(=O)OCCN(CC)CC)c1ccccc1 (stereo not given) | inactive |  |
| CN(C)C(=S)SC(=S)N(C)C | 2.99 µM (active) |  |
| COc1cccc(CCc2ccccc2OCC(CN(C)C)OC(=O)CCC(=O)O)c1 (stereo not given) | inactive |  |
| CCN(CCCc1ccccc1)CCCc1ccccc1 | inactive |  |
| CCCCc1nc(Cl)c(CO)n1Cc1ccc(-c2ccccc2-c2nn[nH]n2)cc1 | inactive |  |
| O=C(OCCOCCO)c1ccccc1Nc1cccc(C(F)(F)F)c1 | inactive |  |
| CCCCOc1ccc(OCCCN2CCOCC2)cc1 | inactive |  |
| CC(C)(C)NC(=O)[C@@H]1CN(Cc2cccnc2)CCN1C[C@@H](O)C[C@@H](Cc1ccccc1)C(=O)N[C@H]1c2ccccc2C[C@H]1O | inactive |  |
| Cc1ccc(Nc2c(F)cccc2Cl)c(CC(=O)O)c1 | inactive |  |
| CCCCN1CCCC1C(=O)Nc1c(C)cc(C)cc1C (stereo not given) | inactive |  |
| NC(=O)c1cc[n+](CC2=C(C(=O)[O-])N3C(=O)[C@@H](NC(=O)Cc4cccs4)[C@H]3SC2)cc1 | inactive |  |
| Clc1ccc2c(c1)CCc1cccnc1C2=C1CCNCC1 | inactive |  |
| CC(C)NC[C@@H](O)COc1cccc2ccccc12 | inactive |  |
